In article PMC5540273 (PLoS ONE, 2017):

Key:
Conditions in all cases: concentration: 1 μM, replicates: in singlicate; n = 1
[1] = system: AXL
[2] = system: T1, BIKE
T1 construct: gene BMP2K

[3] = system: BLK
[4] = system: BMPR1A
[5] = system: BMPR1B
[6] = system: BMPR2
[7] = system: BMX
[8] = system: BRAF
[9] = system: T2, BRK
T2 construct: gene PTK6

[10] = system: BRSK1
[11] = system: BRSK2
[12] = system: BTK
[13] = system: BUB1
[14] = system: CAMK1B
[15] = system: CAMK1D
[16] = system: CAMK1G
[17] = system: CAMK1
[18] = system: CAMK2A
[19] = system: CAMK2B
[20] = system: CAMK2D
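Further: KINOMEscan kinase panel screen.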

SMILES | %Inh [1] [%] | %Inh [2] [%] | %Inh [3] [%] | %Inh [4] [%] | %Inh [5] [%] | %Inh [6] [%] | %Inh [7] [%] | %Inh [8] [%] | %Inh [9] [%] | %Inh [10] [%] | %Inh [11] [%] | %Inh [12] [%] | %Inh [13] [%] | %Inh [14] [%] | %Inh [15] [%] | %Inh [16] [%] | %Inh [17] [%] | %Inh [18] [%] | %Inh [19] [%] | %Inh [20] [%]
COc1cc(Nc2nccc(N3CCC(NC(=O)C(C)c4ccc(Cl)cc4)C3)n2)cc(OC)c1OC (stereo not drawn) [GSK1379757] | 13 | 40 | 28 | 0 | 0 | 4 | 1 | 0 | 11 | 0 | 0 | 0 | 48 | 0 | 9 | 0 | 22 | 0 | 0 | 0
CN(C)c1cc(-c2ccc3c(N)n[nH]c3c2)nc(N)n1 [GSK2219329] | 0 | 32 | 2 | 0 | 0 | 0 | 13 | 0 | 0 | 0 | 0 | 0 | 24 | 0 | 9 | 0 | 4 | 0 | 0 | 0
COC(=O)c1c(-c2ccccc2)c2cc(C)ccc2c(=O)n1Cc1ccccc1 | 0 | 0 | 0 | 0 | 0 | 0 | 19 | 79 | 0 | 0 | 0 | 0 | 0 | 0 | 19 | 12 | 21 | 0 | 0 | 0
CCS(=O)(=O)c1ccc(OC)c(Nc2ncc(-c3ccc(F)cc3)o2)c1.Cl [GW591947] | 0 | 22 | 41 | 14 | 0 | 0 | 0 | 0 | 0 | 0 | 0 | 0 | 8 | 0 | 3 | 4 | 0 | 0 | 0 | 12
Cc1ccccc1COc1cc(-n2cnc3cc(Cl)ccc32)sc1C(N)=O [GW813349] | 2 | 20 | 18 | 0 | 12 | 26 | 1 | 6 | 0 | 0 | 2 | 18 | 0 | 0 | 5 | 0 | 0 | 0 | 0 | 0
O=C(Nc1n[nH]c2nc(-c3ccccc3)c(Cl)cc12)C1CC1 [SB-734909] | 0 | 21 | 0 | 9 | 27 | 0 | 1 | 62 | 0 | 70 | 51 | 0 | 0 | 0 | 0 | 0 | 0 | 0 | 0 | 0
COc1cc(OC)cc(-c2cc3cnc(N)nc3nc2NC(=O)NC(C)(C)C)c1 | 0 | 0 | 8 | 54 | 0 | 0 | 0 | 10 | 0 | 0 | 6 | 0 | 0 | 0 | 0 | 0 | 0 | 0 | 0 | 4
Cn1c(=O)c(F)c(Nc2ccc(I)cc2F)c2c(=O)n(OC[C@H](O)CO)cnc21 | 10 | 30 | 9 | 0 | 0 | 0 | 0 | 0 | 2 | 0 | 15 | 0 | 0 | 0 | 8 | 0 | 0 | 4 | 12 | 9
COc1cc2ncn(-c3cc(OCc4ccncc4)c(C(N)=O)s3)c2cc1OC [GSK336313] | 0 | 14 | 0 | 0 | 0 | 0 | 2 | 0 | 0 | 0 | 0 | 0 | 4 | 24 | 25 | 47 | 24 | 0 | 0 | 37
Cl.c1ccc(Cn2cnc3cc(Nc4ncnc5ccccc45)ccc32)cc1 [GW272142] | 0 | 34 | 0 | 0 | 0 | 0 | 6 | 0 | 11 | 4 | 0 | 0 | 38 | 31 | 0 | 0 | 0 | 0 | 0 | 15
COc1cccc(C2=C(N(C)c3ccccc3)C(=O)NC2=O)c1 [SB-334865] | 0 | 0 | 0 | 0 | 0 | 0 | 0 | 0 | 15 | 0 | 0 | 0 | 53 | 8 | 12 | 0 | 4 | 0 | 0 | 17
COC(=O)c1c(-c2ccccc2)c2cc(Br)ccc2c(=O)n1Cc1ccc(NC(=O)CCC(=O)O)cc1 | 0 | 0 | 4 | 0 | 6 | 7 | 2 | 42 | 0 | 0 | 0 | 38 | 20 | 38 | 12 | 9 | 12 | 0 | 0 | 3
OCCCNc1nccc(-c2c(-c3cccc(C(F)(F)F)c3)nn3cc(C(F)(F)F)ccc23)n1 [GW630813] | 0 | 0 | 33 | 0 | 0 | 0 | 13 | 0 | 0 | 0 | 0 | 0 | 42 | 0 | 14 | 1 | 11 | 0 | 0 | 22
CCC(=O)c1c(-c2ccccc2)c2cc(Cl)ccc2c(=O)n1Cc1ccc(C(=O)O)cc1 | 0 | 0 | 0 | 0 | 0 | 4 | 0 | 48 | 0 | 0 | 0 | 0 | 0 | 0 | 0 | 0 | 0 | 0 | 0 | 0
CCCNC(=O)Nc1ccc(Oc2ncnc3ccn(C)c23)cc1 | 0 | 0 | 14 | 10 | 0 | 16 | 0 | 0 | 0 | 0 | 8 | 0 | 0 | 0 | 0 | 19 | 13 | 0 | 1 | 11
Cc1nnc(-c2ccc3ncn(-c4ccc(S(C)=O)cc4)c3c2)o1 (stereo not drawn) | 4 | 0 | 0 | 19 | 0 | 0 | 12 | 0 | 19 | 0 | 0 | 0 | 0 | 13 | 0 | 2 | 11 | 0 | 0 | 4
CCc1ccc(-c2ccc3c(c2)-c2nn(C)cc2S(=O)(=O)N3C)cc1 | 8 | 0 | 0 | 0 | 0 | 0 | 0 | 32 | 0 | 0 | 11 | 13 | 0 | 0 | 5 | 16 | 2 | 9 | 19 | 25
CCc1nc(-c2cccc(C)c2)c(-c2ccncc2)s1 | 0 | 3 | 0 | 0 | 0 | 0 | 0 | 50 | 7 | 0 | 0 | 0 | 35 | 9 | 23 | 0 | 8 | 0 | 0 | 0
Cc1nc(N(C)[C@H]2CN(C(=O)CC#N)CC[C@H]2C)c2cc[nH]c2n1 | 9 | 0 | 18 | 0 | 10 | 8 | 0 | 0 | 0 | 0 | 0 | 0 | 0 | 0 | 15 | 1 | 22 | 0 | 5 | 0
C[C@@H]1CC[C@H](C(=O)NC2CCCCC2)CN1c1cc(-c2ccc3c(N)n[nH]c3c2)nc(N)n1 [GSK2291363] | 4 | 78 | 52 | 0 | 0 | 0 | 21 | 5 | 27 | 0 | 10 | 0 | 48 | 2 | 29 | 22 | 35 | 4 | 16 | 18
COc1cc(Nc2ccnc3ccc(C(F)(F)F)cc23)cc(OC)c1OC [GW577382] | 12 | 0 | 34 | 0 | 22 | 22 | 16 | 8 | 8 | 0 | 10 | 35 | 23 | 38 | 14 | 1 | 17 | 0 | 0 | 5
